Screens deposited in PubChem by National Center for Advancing Translational Sciences (NCATS).
In the library only some 21% were active in any assay of this set; here they are far more common.
SARS PLP yeast: blocks SARS-CoV papain-like protease in a yeast assay; S. cerevisiae expressing SARS-CoV PLpro, growth rescue; Potency, µM (top dose mostly 32.9 µM), for the others: at the top dose activity, positive = growth rescue, hits mostly activators; actives 0.19% (n = 330,000); AID 485353; calls by dose curve; also: potency is read from the fitted curve at half-maximal effect; 0% is about no effect; nearly all actives have a fitted effect of over 55% in size
Pf growth 48h: inhibits P. falciparum growth in the first generation, 48 h | AID 504832 | actives 5.9% (n = 310,000) | P. falciparum luciferase growth in erythrocytes, 48 h | Potency, µM (doses to about 28.7 µM), for the others: at the top dose activity change, negative = inhibition, usual class: inhibitors; also: potency is read from the fitted curve at half-maximal effect; % is scaled to controls: 0 for no effect and ±100 for the full control effect
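Here the parasites carry a stable luciferase gene and grow inside erythrocytes in Albumax-based RPMI medium with compound for one erythrocytic cycle. Activity is scored as loss of luminescent signal.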
NS1 inh: blocks influenza NS1 protein function. Potency, µM (doses to about 46.1 µM), for inactives: top-dose activity, positive = more growth. actives 0.4% (n = 270,000). AID 2326; calls by dose curve; also: potency is read from the fitted curve at half-maximal effect; actives are rising curves; nearly all actives have a fitted effect of over 50% in size
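In this qHTS, NS1 from influenza A is expressed in budding yeast, where it slows growth. Cells are switched from glucose to 2% galactose medium (pH 6.0, -URA), treated with compound, and growth recovery is read at OD600.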
Shiga inhibitor: Shiga toxin inhibition; Vero cells, Shiga toxin protein synthesis inhibition reporter; inhibition, % at 38.7 µM; actives 9.2% (n = 290,000); in the data active = inhibition mostly above about 28%, no sharp cut-off; inactive = mostly below about 43%; also: 0% is about no effect
Pf growth 96h: inhibits malaria parasite growth, 96 h; P. falciparum luciferase reporter growth, 96 h; Potency, µM (doses to about 28.7 µM), for the others: at the top dose activity change, negative = inhibition, most hits filed as inhibitors; actives 6.9% (n = 320,000); also: potency is read from the fitted curve at half-maximal effect; % is scaled to controls: 0 for no effect and ±100 for the full control effect
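Two parasite generations (96 h, 37 C, 5% CO2) of compound exposure in infected erythrocytes (0.05% parasitemia, 2% hematocrit). Luciferase-reporter P. falciparum; decreased luminescence indicates inhibited growth, aimed at apicoplast-acting delayed death.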
CHX counter: counter-screen hit for Shiga toxin inhibitors, cycloheximide. max response, %. actives 12% (n = 300,000). cell reporter, cycloheximide protein synthesis inhibition counterscreen; in the data active = max response mostly above about 13%, no sharp cut-off; inactive = mostly below about 14%; also: read at 38.3 µM for the half of the compounds with a filed dose; 0% is about no effect
* = called active by the depositor; ? = inconclusive; . = no result shown; + = active, no number; [ ] = remark or other dose. Unless noted, calls follow the shape of the dose curve; as a rule, active = well fitted inhibition curve with a large enough effect; inconclusive = small, poorly fitted or top-dose-only effect, or another doubt; inactive = no such curve, though single readings can be large or run the other way.

SMILES | SARS PLP yeast | Pf growth 48h | NS1 inh | Shiga inhibitor | Pf growth 96h | CHX counter
O=C(CN1C(=O)COc2ccccc21)NCCCN1CCN(Cc2ccccc2)CC1 | ? | 10% | -1% | 1 | 0.37µM* | -2
O=C(COc1ccccc1)N1CCN(c2ccccc2)CC1 | -4% | -8% | 3% | 5 | 35% | -1
O=C(N/N=C/c1ccc(F)cc1)c1ccc(OCc2ccccc2)cc1 | 0% | ? | 9% | 17 | 3% | -2
Cc1ccc(-c2cc(C(F)F)n3ncc(C(=O)Nc4cn(C)nc4C)c3n2)cc1 | 0% | ? | 3% | -20 | -2% | -3
COC(=O)c1ccc2c(c1)c(I)c(-c1ccc(OC)cc1)n2C | . | . | . | + | . | 37*
CCNc1nc(NCC)nc(-n2nc(C)cc2C)n1 | -2% | 4.1µM* | -17% | -9 | 2.1µM* | -4
CN(C)C(=O)CSc1nc2ccccc2c(=O)[nH]1 | 4% | 5% | -4% | -2 | ? | 3
CCOC(=O)C1CCN(C(=O)C(=O)N2CCC(C(=O)OCC)CC2)CC1 | 3% | -12% | 2% | 7 | 4% | -2
COc1ccc(C(CC(=O)Nc2ccccc2OC)n2cccc2)cc1 (stereo unspecified) | 0% | -10% | 1% | 34 | ? | -1
CC(=O)NCCSc1ccc(S(=O)(=O)N2CCCC2)cn1 | -7% | ? | . | . | -29% | .
Brc1c(-c2ccc3c(c2)OCO3)nc2ncccn12 | -2% | 67% | 0% | 33* | ? | 20*
CC(C)=CCCC(C)CN1CCC(O)CC1 (stereo unspecified) | . | 10% | 1% | -12 | 0% | -4
Cn1cc(CN2CCN(c3ncccn3)CC2)c(-c2cccc(Cl)c2)n1 | 0% | -20% | -5% | -16 | 6% | -6
Cc1ccc(-n2nnc3c(=O)n(CC(=O)N4CCC(C)CC4)cnc32)cc1 | 1% | 23% | -3% | -3 | 4.1µM* | 9
Cc1ccc(N=C2NC(=O)C(CO)(CO)S2)cc1 | -1% | 11% | -7% | 10 | ? | 8.8*
O=S(=O)(Nc1nccs1)c1ccc(NS(=O)(=O)c2c(F)cc(F)c(Cl)c2F)cc1 | 5% | . | . | . | . | .
COc1ccc(CC(=O)OCC(=O)NC(=O)NC2CCCCC2)cc1 | -11% | 0% | -52% | -13 | 9% | -2
Cc1ccc(CNC(=O)c2ccc(N3CCC4(CC3)CC(c3cccc(Br)c3)=NO4)c(NC(=O)c3ccc(Cl)c([N+](=O)[O-])c3)c2)cc1 | 0% | . | . | . | . | .
CCC(C)(C)NC(=O)CN(C(=O)CCC(=O)Nc1nccs1)c1ccccc1C | 5% | -24% | 3% | -4 | 10µM* | -1
CCOC(=O)N1CCC(NC(=O)c2cc(C(=O)Nc3cccc(OC)c3)ccc2CO)CC1 | 5% | . | -5% | -7 | . | -5
CN(C)Cc1cc(C(C)(C)C)cc(CN(C)C)c1O | . | . | 6% | . | . | .
CC(=O)Nc1nc(COc2ccc3ccccc3c2)cs1 | -4% | . | -12% | 97* | 123% | 52*
COc1ccc(N2CCN(CC(=O)Nc3ccccc3C(=O)NCc3ccccc3)CC2)cc1 | 1% | 13µM* | . | . | ? | .
COc1ncccc1-c1nnn(-c2ccc(F)cc2)n1 | -1% | 410% | 0% | 71* | 251% | 54*
CC(=O)Nc1cc(C(=O)OCC(=O)c2ccc(C)cc2)ccc1C | 13% | 159% | 2% | 128* | 12% | 86*
SMILES | SARS PLP yeast | Pf growth 48h | NS1 inh | Shiga inhibitor | Pf growth 96h | CHX counter
CCNC(=O)COC(=O)c1cc(-c2ccccc2)nn1-c1ccccc1 | 6% | 33% | . | -9 | -2% | 7
CCCc1nc2ccc(NC(C)=O)cc2c(=O)n1Cc1ccc(Cl)cc1 | -2% | 129% | . | 90* | 36% | 43*
COc1cccc2cc(C(=O)N3CCC(C)CC3)c(=O)oc12 | ? | . | ? | 5 | ? | -2
COc1ccc(S(=O)(=O)N2CCc3ccccc32)cc1C(=O)NCc1ccco1 | -2% | 13µM* | . | . | ? | .
CCc1ccccc1NC(=O)c1ccc(-c2csc(C)n2)cc1 | -4% | 69% | 4% | 53* | 53% | 27*
COc1ccc(Cn2c(=O)[nH]c3cc(C(=O)N4CCN(c5ccc(C(C)=O)cc5)CC4)ccc3c2=O)cc1 | 5% | -20% | 13% | -8 | 12µM* | -1
CCOC(=O)CSc1nnc(-c2cc(OC)c(OC)c(OC)c2)o1 | 0% | 1% | 2% | -5 | 41% | -2
c1ccc2nc(-c3nccs3)ccc2c1 | -1% | 56% | -7% | 96* | 0% | 28*
CN(C)S(=O)(=O)c1ccc(C(=O)Nc2ccc3c(c2)CCC3)cc1 | -1% | 9% | -5% | 33* | 2% | 29*
N#Cc1c(N)nc(SCC(=O)OCc2ccccc2)c(C#N)c1-c1ccco1 | 0% | ? | -37% | -3 | 4.1µM* | -3
COc1cc(/C=C(\C#N)c2ccccn2)ccc1OCc1ccccc1Cl | 5% | 1.9µM* | 11% | 2 | 2.3µM* | 10
CCN(CC)S(=O)(=O)c1ccc(N2CCCC2)c(NC(=O)c2ccc(OC)cc2OC)c1 | -2% | 13µM* | . | 14 | ? | 6
COc1cc(C(=O)NCCOc2cc(C)cc(C)c2)c(Br)c(OC)c1OC | -15% | -11% | -15% | -13 | 13µM* | -1
CCN(CC(=O)NCc1cccs1)C(=O)Cc1ccc(Cl)c(Cl)c1 | 1% | . | . | . | . | .
O=C(CCc1ccccc1O)N/N=C/c1ccc(Sc2cccc3cccnc23)o1 | 5% | . | 3% | 25 | 3.7µM* | 7
Cc1ccccc1OCC(=O)NCC1CCCO1 (stereo unspecified) | -2% | 7% | -5% | 67 | ? | 1
CCN1C(=O)/C(=C2/Sc3ccccc3N2CC)SC1=S | -4% | 8% | -2% | . | ? | -2
Cc1cc(C(=O)NC2CC(C)(C)Cc3c2cnn3-c2ccccc2)n(C)n1 (stereo unspecified) | 6% | -3% | -30% | -13 | ? | -2
O=c1[nH]c(N2CCN(Cc3ccccc3)CC2)nc2c1CCC2 | -1% | 14% | -2% | -9 | 0% | 1
NC(=O)CSc1oc(-c2ccco2)nc1S(=O)(=O)c1ccccc1 | 3% | ? | 18% | -5 | ? | 5
